Source: PubChem BioAssay
The entries come from a sample that favours hits as a whole.
HTT ATP protect: Huntington cell model cytoprotection by ATP luminescence | PC12 HTT-Q103 induced, cytoprotection, ATP luminescence, 40 h | Potency, µM (series often up to 56.4 µM), without a hit: cytoprotection (ATP increase), usual class: activators | 0.14% of 230,000 active; also: potency is read from the fitted curve at half-maximal effect; % of control where 0% means no effect; nearly all actives have a fitted effect of over 45% in size
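ATP quantification (ATPlite) reports survival of PC12 cells in which tebufenozide, 100 nM final, switches on Htt exon 1 with 103 glutamines linked to GFP; compounds are titrated.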
PI4K2A inh: blocks human PI4K2A kinase activity. Q9BTU6. purified PI4K2A, ADP-Glo luminescence, 1 h; active compounds read low. activity change, negative = inhibition, % at 76.9 µM. 0.13% of 420,000 active; in the data active = activity change below about -50%; inconclusive = mostly about -30% to -49%;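 also: -100% = wells without enzyme as full effect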
Target sequence (Q9BTU6 whole entry, looked up): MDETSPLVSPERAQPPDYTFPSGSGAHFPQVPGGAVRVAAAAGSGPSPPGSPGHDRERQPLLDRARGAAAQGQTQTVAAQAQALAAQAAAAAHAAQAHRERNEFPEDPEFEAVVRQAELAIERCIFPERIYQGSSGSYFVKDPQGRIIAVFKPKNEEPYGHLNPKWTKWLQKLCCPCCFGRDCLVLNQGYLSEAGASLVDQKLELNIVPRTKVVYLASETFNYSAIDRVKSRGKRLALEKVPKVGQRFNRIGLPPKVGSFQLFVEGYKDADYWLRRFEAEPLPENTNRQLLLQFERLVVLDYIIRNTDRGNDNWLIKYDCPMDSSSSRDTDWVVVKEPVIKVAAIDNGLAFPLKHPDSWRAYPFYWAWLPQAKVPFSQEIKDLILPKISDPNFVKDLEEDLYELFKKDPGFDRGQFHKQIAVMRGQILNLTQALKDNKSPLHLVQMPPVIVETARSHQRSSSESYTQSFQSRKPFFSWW
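In this quantitative HTS, ADP production by PI4K2A was quantified luminescently after 1 h at ambient temperature; 100 microM adenosine served as plate-quality control.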
GALK inh: galactokinase (human) inhibition; P51570; Purified GALK, Kinase-Glo residual ATP luminescence; Potency, µM (doses to about 57.5 µM), inactives show at the top dose activity change, negative = inhibition, most hits filed as inhibitors; 0.007% of 270,000 active; AID 1868; also: potency is read from the fitted curve at half-maximal effect; % is scaled to controls: 0 for no effect and ±100 for the full control effect
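Compounds were pin-transferred into ATP buffer (35 uM final), then GALK plus galactose (5 nM, 100 uM final) was added. After 1 h at room temperature, Kinase-Glo Plus was added and luminescence read after 10 min.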
HTT aggregate: mutant huntingtin aggregation inhibition. PC12 HttQ103-GFP aggregates, Acumen cytometry, 40 h. Potency, µM (doses to about 46.1 µM), without a hit: at the highest dose activity change, negative = inhibition, actives largely listed as inhibitors. 1.1% of 220,000 active. AID 1688; also: potency is read from the fitted curve at half-maximal effect; % is scaled to controls: 0 for no effect and ±100 for the full control effect; nearly all actives have a fitted effect of over 60% in size
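Multiplexed with ATP-based cell death, this channel scores GFP aggregates in PC12 cells expressing inducible HTTex1-Q103-GFP. Induction used 100 nM tebufenozide; compounds were tested in concentration series.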
* hit, by the source's call; ? = inconclusive; . = no result given; ! = not confirmed by another sample; [ ] = another dose, or the depositor's remark. Unless noted, calls follow the shape of the dose curve; as a rule, active = well fitted curve in the direction sought with a large enough effect; inconclusive = small, poorly fitted or top-dose-only effect, or another doubt; inactive = no such curve, though single readings can be large; an effect the other way counts as inactive or inconclusive.

SMILES	HTT ATP protect	PI4K2A inh	GALK inh	HTT aggregate
COc1cc([C@@H]2c3cc4c(cc3C(OC3OC5COC(C)OC5C(O)C3O)C3COC(=O)[C@@H]32)OCO4)cc(OC)c1O (stereo partly specified)	-53.0%[1.9 µM]	.	.	.
COc1ccc(-n2nc(C#N)c(Cl)cc2=O)cc1	-2.8%[10 µM]	20.0	1.0%	25.1µM*
C=CCNC(=S)N/N=C(\C)c1ccccn1	-60.9%[10 µM]	-8.4	0.9%	3.55µM*
CC(C)(C)CC(C)(C)N=C1NS(=O)(=O)c2cc([N+](=O)[O-])ccc21	-32.0%	363.8	0.5%	-2.0%
CC(=O)N[C@@H](CCC(N)=O)C(=O)O	.	-3.0	.	.
COc1ccc(CCNc2cc(N3CCN(C(=O)c4ccc(C)cc4)CC3)ccc2[N+](=O)[O-])cc1OC	4.2%[10 µM]	.	0.6%	-10.1%
COc1ccc2c(c1)-c1c(ssc1=S)C(C)(C)N2C(=O)CSC1=NCCS1	30.5%[10 µM]	-20.2	0.4%	11.2µM*
COc1cc(-n2c(C)nc3cc(C(=O)N4CC(C)CC(C)C4)ccc32)cc(OC)c1OC (stereo unspecified)	.	-0.6	.	.
COc1c(C2=CC(=O)N(C)C2=O)c2c(n1C)C(=O)c1ccccc1C2=O	14.1µM*	.	.	.
CC(C)Nc1ncnc2c1cnn2-c1ccccc1	-57.5%[10 µM]	-3.7	-0.2%	-1.2%
O=C(N/N=C/c1cccc([N+](=O)[O-])c1O)c1cccs1	4.4%[10 µM]	-0.9	-0.1%	15.8µM*
C[C@]12C[C@H](O)CC(CO)(CO)C1[C@H](O)C[C@@]13CC4[C@@H](CC12)[C@@]4(C)C3 (stereo partly specified)	-19.3%	.	.	.
CC(C)CCNc1nc2c(c(=O)n(Cc3cccc(F)c3)c(=O)n2C)n1C	-25.1%	2.1	2.8%	25.1µM*
O=C(O)c1ccc(-c2nc(-c3ccccc3Cl)cs2)cc1	-63.2%	-7.8	0.9%	22.7%
Cc1ccc(NC(=S)NCC(C)CSc2ccc(Cl)cc2)cc1 (stereo unspecified)	-167.3%	8.0	3.8%	25.1µM*
Oc1ccc(Nc2nc(N3CCCC3)c3ccccc3n2)cc1	-98.7%[10 µM]	-6.7	-1.6%	-22.9%
Cc1ccc(S(=O)(=O)NC(=O)c2ccccc2)cc1C(C)C	2.82µM*	-3.8	-0.3%	?
COc1ccc(C(C)(C)C)cc1NC(=O)c1c(C)noc1C	-0.3%	-1.1	0.2%	0.562µM*
Nc1ncnc2c1ncn2[C@@H]1CCCO1	5.5%[1.9 µM]	.	.	.
O=C1C=C(Nc2ccccc2C(=O)O)c2ccccc2C1=O	-1.3%[10 µM]	-25.4	-22.5%	-11.9%[9.22 µM]
Cc1c[nH]c2cccc(-c3ccc(OCc4ccccc4)cc3)c12	.	-1.5	.	.
Cc1cc(C)c(NC(=O)CSc2nc3ccc(NC(=O)CSc4nnnn4-c4ccccc4)cc3s2)c(C)c1	.	0.4	.	10µM*
Cc1ccc(Nc2nc3nonc3[nH]c2=O)cc1C	-70.4%[10 µM]	3.3	0.7%	?
C=CCOc1ccc(Cl)cc1CNC1CCCC1	22.4µM*	-1.1	11.0%	-4.5%
COC(=O)C1CN(Cc2cn(CCOC(C)=O)nn2)CCS(=O)(=O)N1Cc1ccc(C)cc1 (stereo unspecified)	.	-4.1	.	.
SMILES	HTT ATP protect	PI4K2A inh	GALK inh	HTT aggregate
COC(=O)[C@]12C[C@H](CC(=O)NCc3cccs3)C(=O)N(Cc3ccco3)C1=C[C@H](C(C)(C)C)O[C@@H]2C	.	-5.2	.	.
CC(=O)NC(=S)Nc1ccc([N+](=O)[O-])cc1C	11.2µM*	4.2	4.7%	?
CCOc1ccc(/C=N/NC(=O)c2[nH]ncc2Br)c(O)c1	.	-74.9*	22.7%	.
CCC(=O)c1ccc(OCC(O)Cn2c(C)nc3ccccc32)cc1 (stereo unspecified)	-14.3%[10 µM]	-12.8	0.6%	11.2µM*
Cc1ccc(C(=O)C(=O)O)cc1C	.	-1.8	.	.
CCCCN(CC)S(=O)(=O)c1ccc(C(=O)Nc2nnc(CSC)o2)cc1	-61.1%	-18.9	3.1%	10µM*
O=C(N/N=C/c1c(O)ccc2ccccc12)c1[nH]ncc1Br	-82.8%[10 µM]	2.7	-0.3%	1.12µM*
CCc1ccc(CN2CCN(C(=O)c3cccc(OC)c3OC)CC2)cc1	4.6%[10 µM]	5.7	-0.9%	7.94µM*
NNc1ncnc2c1cnn2-c1ccccc1	-35.0%	-19.8	0.3%	22.4µM*
N#CCSc1nc(Nc2ccc3c(c2)OCO3)c2ccccc2n1	-35.7%	0.2	2.4%	25.1µM*
Cc1cc(=O)oc2cc(O[C@@H]3SC[C@@H](O)[C@H](O)[C@H]3O)ccc12	.	-0.5	.	.
COc1cc(C(=O)OC(COCCC(C)C)CN2CCOCC2)cc(OC)c1OC (stereo unspecified)	.	0.9	.	.
CCOc1ccc(NCC(=O)c2ccc(C)cc2)cc1	-221.3%	-3.9	-1.3%	11.2µM*
Cc1ccc2[nH]c3c(N4CCc5ccccc5C4)ncnc3c2c1	-84.7%	-1.7	.	3.55µM*
CC(=O)Nc1ccn(C2COC(COC(=O)c3ccccc3)O2)c(=O)n1 (stereo unspecified)	.	-0.4	.	.
O=S(=O)(c1ccccc1)N1CCCc2ccccc21	.	.	6.4%	.
O[C@@H](COc1cccc2ncccc12)CN1CCN(C2c3ccccc3[C@@H]3[C@H](c4ccccc42)C3(F)F)CC1 (stereo partly specified)	.	-7.1	.	.
Cc1cc(/C=N/n2cnnc2)c(C)n1-c1ccc(OCc2ccccc2F)cc1	-66.3%	-1.5	-5.1%	10µM*
COc1ccc(C(=O)O/N=C(/C)c2cccs2)cc1	-19.5%	-92.5*	10.4%	-5.8%
COc1ccc(-c2nn(-c3ccccc3)cc2C(=O)Nc2nccs2)cc1	-39.8%	-0.2	-2.2%	17.8µM*
CC(=O)c1cc(-c2cnn(Cc3ccccc3)c2)c(=O)n2c1CCC2	.	-13.5	.	.
CN(C)NC(=S)Nc1cccc(Cl)c1	-4.0%[10 µM]	-2.3	-3.6%	-20.5%[9.22 µM]
CCNc1nc(NCC)n2c(SCc3ccc(F)cc3)nnc2n1	13.0%[10 µM]	4.7	0.4%	2.51µM*
Cc1ccc2[nH]c3c(N4CCOCC4)ncnc3c2c1	-15.7%	-12.6	0.5%	?
O=C(NNc1ccccc1Br)C(=O)n1ccc2ccccc21	3.55µM*	0.6	-0.6%	2.1%
SMILES	HTT ATP protect	PI4K2A inh	GALK inh	HTT aggregate
CO[C@]12C(COC(N)=O)C3=C(C(=O)C(C)=C(N)C3=O)N1CC1NC12 (stereo partly specified)	-288.7%	.	.	12.6µM*
CC1=C2NC(N)=[N+](Cc3ccc4c(c3)OCO4)CC2NOC1 (stereo unspecified)	.	-6.0	.	.
O=C(NC1CCC1)c1ccc(C#Cc2cccc(F)c2)cn1	.	-8.5	.	.
COc1cccc2c1C(=O)c1c(O)c3c(c(O)c1C2=O)C[C@@](O)(C(=O)CO)C[C@@H]3O[C@@H]1C[C@H](N)[C@H](O)[C@H](C)O1	-67.2%	.	.	.
O=C(N/N=C/c1cn(-c2ccccc2)nc1-c1cccs1)c1ccc(Cl)cc1	-5.0%[10 µM]	-4.4	2.7%	11.2µM*
CCC(C(=O)Nc1ccc(C)c(Cl)c1)n1c(=O)c(-c2ccccc2NC(C)=O)nc2ccccc21 (stereo unspecified)	.	-2.2	.	.
COc1ccc(N(C(=O)CCl)C(C(=O)NCCc2ccccc2)c2cccs2)cc1 (stereo unspecified)	-84.1%[10 µM]	46.5	1.1%	2.24µM*
